# HIF-2a block: HIF-2a inhibition. 0.72% of 360,000 active. AID 624352. inhibition, % at 18.8 µM. 786-0 RCC cells HIF-2a reporter, luciferase luminescence, overnight;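 active = inhibition of the luminescence signal of 40% or more relative to plate controls, in a single-dose primary screen at 18.75 µM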
# CF NFkB inh: blocks PAF-induced NF-kB reporter in cystic fibrosis cells; KKLEB NF-kB-GFP reporter, GFP fluorescence overnight; inhibition, % at 5 µM; 0.86% of 360,000 active;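 active = at least 50% inhibition at 5 µM, scaled per plate between neutral and stimulator controls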;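 note: PAF is a Pseudomonas aeruginosa culture filtrate used as stimulus; plate controls were PAF-stimulated DMSO wells for no effect and unstimulated DMSO wells for full effect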
# Peg3 prom inh: Peg3 promoter activity inhibition; HeLa PEG-Prom luciferase reporter, luminescence, overnight; inhibition, % at 20 µM; 1.7% of 360,000 active; AID 588405;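 active = inhibition of at least 50% at 20 µM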
# KKLEB cytotox: reduces viability of KKLEB cystic fibrosis airway cells; KKLEB CF airway cells viability, ATPlite luminescence, overnight; stronger effect = lower value; cells stimulated with P. aeruginosa culture filtrate; activity change (cytotoxicity), % at 5 µM; 0.36% of 360,000 active; AID 602141;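 active = corrected activity change at or below -50% at 5 µM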
# MITF TRPM1 inh: inhibitors of MITF-driven TRPM1 promoter in melanoma cells | SK-MEL-5 TRPM1 promoter luciferase, 24 h | inhibition, % at 12.5 µM | 0.83% of 330,000 active;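 active = mean inhibition across replicates of 60% or more, whatever share of single replicates reaches that level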
# Shn3 3UTR inh: Schnurri-3 reporter inhibition in Clone20 osteoblasts; Clone20 osteoblast Shn3 3'UTR firefly luciferase, 24 h; inhibition, % at 12.5 µM; 0.52% of 360,000 active;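 active = mean inhibition of at least 75% with every replicate also reaching 75%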;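 note: 0% = median of neutral control wells and 100% = pilot-screen positive control compound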
# * = called active by the depositor; ? = inconclusive; · = no result given; ! = not confirmed by another sample. Only some compounds are listed: those with a hit (about 2.7% of all), similar ones and a draw of the others.
SMILES,HIF-2a block,CF NFkB inh,Peg3 prom inh,KKLEB cytotox,MITF TRPM1 inh,Shn3 3UTR inh
Oc1[nH]c2ccccc2c1N=Nc1nc(Nc2ccccc2)nc(N2CCOCC2)n1,-16,34,70*,-15,-8,83
COC(=O)[C@]12CCCCC=C1N(Cc1ccco1)C(=O)[C@H](CC(=O)N1CCCCC1)C2,-12,·,·,·,·,·
COCCN(C(=O)COC(=O)C1CCC(C(C)(C)C)CC1)c1c(N)n(Cc2ccccc2)c(=O)[nH]c1=O (stereo unspecified),11,9,27,0,6,88*
Cc1c(CCC(=O)N[C@@H](CCCNC(N)=O)C(=O)O)c(=O)oc2cc3oc4c(c3cc12)CCCC4,67*,-1,-74,5,23,23
CN1CCN(c2ncnc3c2ncn3[C@H]2CN(Cc3cccnc3)C[C@@H](CO)O2)CC1,5,-4,-1,4,·,-6
COc1ccc(N(C(=O)Cn2nnc(-c3ccccc3F)n2)C(C(=O)NCC2CCCO2)c2ccc(Cl)cc2)cc1 (stereo unspecified),21,-11,58*,2,12,-23
O=C1CC(Sc2nnc(-c3ccccc3)o2)C(=O)N1c1ccccc1 (stereo unspecified),-96,-2,-63,1,3,32
COc1ccc(NC(C)=O)c(C)c1,19,-14,-3,2,2,7
Cc1ccc2c(=O)n3c(nc2c1)C(Cc1ccccc1)NC(=O)c1cc2ccccc2cc1-3 (stereo unspecified),12,1,25,-12,·,10
O=C1N=c2ccccc2=C1c1sc(=S)n(Cc2ccccc2Cl)c1O,17,-1,83*,5,24,49
CCOc1ccc(-n2c(SCC(=O)Nc3ccc(Br)cc3)nc3n[nH]c(C)c3c2=N)cc1,11,17,33,-32,58,56
Cc1nnc(SCC(=O)NC2(C#N)CCCCC2)n1N,8,-2,-14,5,·,10
O=C1C=C(O)c2cccc(O)c2C1=O,-2,-18,14,-5,22,-18
CCOc1ccc(C(=O)N[C@H](C(=O)N2CCN(c3ncccn3)CC2)C(C)C)cc1,9,0,8,-5,·,-1
Cc1ccc(-c2nn(-c3ccccc3)cc2C=C2C(=O)CC(C)(C)CC2=O)cc1,-101,-26,-165,4,-4,-27
CN(C)CCCNC(=O)C[C@H]1C[C@H](C(=O)N2CCOCC2)[C@@]2(CCC3CCCC3)c3[nH]c4cc(-c5ccco5)ccc4c3CCN2C1=O,-9,26,95*,-3,-3,-7
CCOC(=O)[C@]12CCCC=C1N(CCC1=CCCCC1)C(=O)[C@H](CC(=O)NCc1ccc(OC)c(OC)c1)C2,6,·,·,·,·,·
C=CCN=c1scc(-c2ccco2)n1/N=C/c1ccc(O)c(O)c1O,-109,23,-103,-7,-26,91*
CCCc1nc2oc3c(NCCN(C)C)ncnc3c2c2c1CCCC2,38,16,68*,-24,76*,11
CCOC(=O)N1CCN(C(=O)c2ccc3c(c2)N(C)C(=O)/C(=C\c2ccc(OCC)c(OC)c2)S3)CC1,14,28,53*,-16,15,46
Cc1ccc(S(=O)(=O)c2cc3ccc(O)cc3oc2=O)cc1C,8,-22,3,8,-1,-1
O=C(CCl)Nc1cccc(Oc2ccccc2)c1,18,-38,12,-24,66*,-11
Cc1nc([N+](=O)[O-])c(Br)n1CC(=O)c1ccc2ccccc2c1,11,64*,47,-52*,34,95*
COc1cc(OC)c(C(=O)Nc2cc(S(=O)(=O)N3CCOCC3)ccc2N2CCOCC2)cc1OC,21,1,-3,-4,·,0
CC12CCC(=O)C=C1C(F)CC1C2C(O)CC2(C)C1CCC2(O)C(=O)CO (stereo unspecified),22,76*,10,33,-23,8
SMILES,HIF-2a block,CF NFkB inh,Peg3 prom inh,KKLEB cytotox,MITF TRPM1 inh,Shn3 3UTR inh
COCCOC(=O)c1[nH]c2c(c1C)C(=O)CC(c1ccco1)C2 (stereo unspecified),-4,37,-2,-11,·,66
Oc1ccccc1N1CCN(c2ncnc3scc(-c4ccccc4)c23)CC1,24,36,59*,1,2,-9
CC(=O)OCC(=O)[C@@]1(O)CC[C@H]2[C@@H]3CCC4=CC(=O)C=C[C@]4(C)[C@H]3[C@@H](O)C[C@@]21C,27,80*,-10,2,-7,-4
Cn1nc(N)c2c(-c3ccc(Cl)cc3)c(C#N)c(N)nc21,29,35,7,-7,4,28
COCCN(CC(=O)Nc1cccc(C)c1C)C(=O)/C=C/c1ccc2c(c1)OCCO2,-21,-15,-21,12,·,-3
CCN(C(=O)c1ccc(C(C)(C)C)cc1)c1nnc(Cn2nnc3ccccc32)s1,29,4,25,-11,39,93*
COC(=O)c1ccccc1NC(=O)c1cn(-c2ccc(C)c(C)c2)c(=O)c2ccccc12,16,29,52*,-21,0,-32
CCOc1cc(N2CCOCC2)c(OCC)cc1NC(=O)c1cc(-c2ccco2)nc2ccccc12,-6,99*,50,-39,17,92*
COc1cccc(/C=C/c2ccc3cccc(O)c3n2)c1OC,-313,-63,90*,-23,-15,10
COc1cccc2c1C(=O)c1c(O)c3c(c(O)c1C2=O)C[C@](O)(C(C)=O)C[C@H]3O[C@@H]1C[C@@H](N)[C@@H](O)[C@@H](C)O1,9,65*,105*,16,88*,94*
N#Cc1ccc(Nc2nc(-c3ccc(O)cc3O)cs2)cc1C(F)(F)F,-59,6,103*,10,-11,12
CCc1nc2ccc(C(=O)Nc3ccc4c(c3)OCC(=O)N4)cn2c1N(CC)Cc1cccc(Br)c1,-18,-10,29,-2,·,-4
Cc1cc(C)cc(NC(=O)/C(C#N)=C/c2cn(CC(=O)NCc3ccco3)c3ccccc23)c1,14,70*,74*,-72*,84*,73
COc1ccc(-n2c(-c3ccc(Br)cc3)c[n+]3c2CCc2ccccc2-3)cc1,14,20,19,-36,98*,?
O=C(COC(=O)c1cccc(OC(F)F)c1)Nc1cc(S(=O)(=O)N2CCCC2)ccc1Cl,14,9,11,1,·,-13
COc1ccc2cc1Oc1ccc(cc1)C[C@H]1c3c(cc(OC)c4c3Oc3c(ccc5c3[C@H](C2)N(C)CC5)O4)CCN1C,21,87*,100*,-88*,91*,-33
O=C(c1ccc(Cl)c(S(=O)(=O)N2CCc3ccccc32)c1)N1CCN(c2ccccc2O)CC1,11,-4,69*,-14,39,40
O=C1NC[C@@H](CCCCN2C[C@H](Cc3ccc(O)cc3)N(CCc3ccc(O)cc3)C(=O)C2=O)N(Cc2ccccc2)C1=O,7,·,·,·,·,·
Cc1ccc(S(=O)(=O)c2c(C)nn(C(C)(C)C)c2OC(=O)c2ccc(Br)o2)cc1,-4,13,70*,2,-7,74
CCCCC(=O)Nc1ccc(C(N)=O)cc1,-17,8,-23,0,8,22
CCN(C(=O)c1ccc(NC(=O)C2CCCCC2C(=O)O)cc1)c1ccccc1 (stereo unspecified),4,-14,0,7,·,-9
O=C1C(=O)c2c(C(=O)c3ccccc3)coc2-c2ccccc21,-71,12,-128,19,-20,0
